# Giardia FBPA inh – inhibitors of Giardia lamblia fructose-1,6-bisphosphate aldolase; 290,000 compounds, 0.71% hits; Potency, µM (series often up to 59.6 µM), for the others: at the highest dose activity, negative = inhibition, usual class: inhibitors; purified Giardia FBPA; also: nearly all actives have a fitted effect of over 55% in size
# Target sequence (A8B2U2 whole entry, looked up): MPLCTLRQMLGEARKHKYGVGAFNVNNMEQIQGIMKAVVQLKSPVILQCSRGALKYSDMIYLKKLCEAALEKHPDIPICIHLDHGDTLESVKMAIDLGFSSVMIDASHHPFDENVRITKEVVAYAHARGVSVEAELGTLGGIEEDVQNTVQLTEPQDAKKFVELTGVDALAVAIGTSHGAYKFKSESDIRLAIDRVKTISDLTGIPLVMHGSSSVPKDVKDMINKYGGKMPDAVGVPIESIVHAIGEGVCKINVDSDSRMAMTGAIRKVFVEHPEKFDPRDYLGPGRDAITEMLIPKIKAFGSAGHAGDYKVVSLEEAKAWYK
#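 40 nM FBPA preincubated 10 min at RT with compound (up to 57.5 uM final), then substrate plus GAPDH/TPI/NAD/arsenate coupling and diaphorase/resazurin added. Fluorescence read after 20 min at RT, 525/598 nm.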
# AmpC inh no detg – inhibitors of E. coli AmpC beta-lactamase without detergent | Potency, µM (doses to about 57.1 µM), inactives show at the highest dose activity change, negative = inhibition, hits mostly inhibitors | AmpC nitrocefin hydrolysis, absorbance 480 nm, 0.0001% Triton | P00811 | 330,000 compounds, 0.52% hits;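 also: plate controls were no compound for no effect and no enzyme for full effect; nearly all actives have a fitted effect of over 20% in size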
# Target sequence (P00811 whole entry, looked up): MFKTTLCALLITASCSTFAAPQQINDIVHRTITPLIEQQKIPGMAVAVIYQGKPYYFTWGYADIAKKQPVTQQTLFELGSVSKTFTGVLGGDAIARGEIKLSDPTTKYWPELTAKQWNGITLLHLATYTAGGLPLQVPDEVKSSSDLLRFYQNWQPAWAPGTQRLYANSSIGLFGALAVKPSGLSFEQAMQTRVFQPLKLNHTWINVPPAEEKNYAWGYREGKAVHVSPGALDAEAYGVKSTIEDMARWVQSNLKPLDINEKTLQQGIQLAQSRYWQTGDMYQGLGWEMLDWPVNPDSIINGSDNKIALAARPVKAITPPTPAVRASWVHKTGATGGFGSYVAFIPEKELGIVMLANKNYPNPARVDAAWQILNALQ
#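 AmpC (5.3 nM in the dispensed reagent) in 20 mM phosphate pH 7.0 with 0.01% (detergent screen) or 0.0001% Triton X-100 was preincubated with compounds for 15 min at room temperature. Nitrocefin was then added from an 800 uM solution, and hydrolysis was followed at 480 nm.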
# LmPK inh – inhibitors of Leishmania mexicana pyruvate kinase; Potency, µM (highest dose often 57.5 µM), without a hit: top-dose activity change, negative = inhibition, usual class: inhibitors; 290,000 compounds, 0.37% hits; Q27686; purified LmPK, Kinase-Glo ATP luminescence, 1 h
#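 Screened at intermediate enzyme activity to detect both inhibitors and activators: LmPK at 0.1 nM, with a 0.5 nM enzyme column as activation reference. PEP 0.5 mM, ADP 0.1 mM; ATP detected by luminescence after 1 h.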
# AmpC detergent – inhibitors of E. coli AmpC beta-lactamase with detergent | P00811 | AmpC hydrolysis of nitrocefin, absorbance 480 nm, 0.01% Triton | Potency, µM (top dose mostly 114 µM), without a hit: at the top dose activity change, negative = inhibition, hits mostly inhibitors | 370,000 compounds, 0.041% hits;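 also: 0% = no-compound wells and -100% = no-enzyme wells; nearly all actives have a fitted effect of over 25% in size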
#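 20 mM phosphate pH 7.0 + 0.01% (detergent screen) or 0.0001% Triton X-100; 5.3 nM AmpC reagent; cpd preinc 15 min RT; nitrocefin (800 uM stock) to start; A480 q20 s × 4 min; Activity was normalised to no-enzyme and no-compound control wells.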
# AMA1 RON2 block – AMA1-RON2 (P. falciparum) interaction inhibition; AlphaScreen AMA1-biotinylated RON2 peptide binding; 360,000 compounds, 0.2% hits; AID 720542; Potency, µM (titrated, usually from 58.2 µM), without a hit: at the top dose activity change, negative = inhibition, actives largely listed as inhibitors;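 also: 0% = vehicle wells and -100% = peptide control; nearly all actives have a fitted effect of over 45% in size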
#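 AMA1 (3D7) with his tag at 25 nM final met compounds first, then biotinylated RON2 peptide at 25 nM; detection used donor plus acceptor beads, 10 µg/mL apiece, read by AlphaScreen after 30 min at room temperature.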
# Active calls of the source: *; u = inconclusive; x = no result shown; [ ] = dose if it differs, or a comment. This is a sample that favours compounds with a hit; in the whole collection about 1.3% have one here. Calls follow the shape of the dose curve; as a rule, active = well fitted curve in the direction sought with a large enough effect; inconclusive = small, poorly fitted or top-dose-only effect, or another doubt; inactive = no such curve, though single readings can be large; an effect the other way counts as inactive or inconclusive. Unless noted, % is scaled to controls: 0 for no effect and ±100 for the full control effect; potency is read from the fitted curve at half-maximal effect.
SMILES,Giardia FBPA inh,AmpC inh no detg,LmPK inh,AmpC detergent,AMA1 RON2 block
N#Cc1ccc(CSc2ccc(S(=O)(=O)N3CCCCCC3)cn2)cc1,x,-18%,x,u,13%
Oc1cccc(-c2nc3ncccn3c2Nc2cccc(C(F)(F)F)c2)c1,x,x,x,3%,x
Oc1ccc(Nc2nc(-c3ccccc3)nc3ccccc23)cc1,0%,18µM*,-1%,-6%,-10%
CC(=O)Nc1ccc(C(=O)Nc2ccc(S(=O)(=O)N3CCOCC3)cc2)cc1,9%,-10%,-6%,-5%,-4%
O=C1c2ccccc2C(=O)c2cc(N3CCCCC3)ccc21,x,x,x,x,-11%
Cc1occc1C(=O)N/N=C/c1cccs1,x,-12%,14µM*,1%,35%
NC(=O)c1ccccc1N/C=C/C(=O)c1ccc(Cl)cc1Cl,2%,-35%,16µM*,-7%,-2%
O=C(Oc1ccccc1)c1cccc2cccnc12,9%,-5%,-1%,-13%,9%
CC(C)(C)c1ccccc1NC(=O)CN1C(=O)NC2(CCCCCC2)C1=O,x,1%,x,5%,8%
O=C(CSc1nc2cc([N+](=O)[O-])ccc2n1-c1ccccc1)NCc1ccc2c(c1)OCO2,7.9µM*,-24%,7%,2%,9%
Cc1nc(NC(=O)c2ccccc2)sc1-c1csc(Nc2cccc(F)c2)n1,-16%,16µM*,-1%,-8%,x
Cn1c2cc(Br)sc2c2cnn(Cc3c(F)cccc3F)c(=O)c21,x,-10%,x,7%,x
CCCN1CC23C=CC(O2)C(C(=O)O)C3C1=O (configuration not stated),6%,35µM*,0%,u,0%
O=C(NC1=NCCS1)C1COc2ccccc2O1 (configuration not stated),4%,-15%,16µM*,-2%,-5%
CC1(C)CC2CC(C)(CN2Cc2c(O)ccc3ccccc23)C1 (configuration not stated),u,11µM*,2%,-2%,7%
N/C(=N\NS(=O)(=O)c1ccccc1)c1ccccn1,x,x,x,x,89%
Cc1cc(C)c(S(=O)(=O)ON2C(=O)c3ccccc3C2=O)cc1C,-13%,-36%,-22%,50µM*,-6%
COc1cc(NC(=O)c2ccno2)cc(C(=O)Nc2cccc(C(F)(F)F)c2)c1,-7%,15%,3%,-2%,1%
CCCCC(=O)Nc1nnn(CCC)n1,4%,-4%,-10%,u,1%
CN(Cc1ccon1)Cc1cn(C)nc1-c1ccc(Oc2ccccc2)cc1,-11%,143%,4%,5%,-21%
c1ccc(-c2ccc(-c3ccccn3)nn2)nc1,u,-10%,14µM*,-13%,x
O=C1C(c2[nH]c3ccc(S(=O)(=O)O)cc3c2O)=Nc2ccc(S(=O)(=O)O)cc21,18µM*,x,x,x,x
CC(C)(C=O)C1=CC(=O)c2ccccc2C1=O,u,-18%,13µM*,u,-16%
COC(=O)c1ccc(-n2c(C)cc(C(=O)CSc3cccc[n+]3[O-])c2C)cc1,0%,24%,-13%,8%,0%
CCC(C)[C@@H](NC(=O)OC(C)(C)C)c1nnc(S(=O)(=O)Cc2cccc(C)c2)o1 (some centres not stated),-11%,14µM*,4%,18µM*,5%
SMILES,Giardia FBPA inh,AmpC inh no detg,LmPK inh,AmpC detergent,AMA1 RON2 block
Cc1ccc(NC(=S)NC(=O)C2CCCC2)cc1C,x,3.2µM*,0%,0%,39%
CS/C(N)=C(C#N)/C(C#N)=C(\N)SC,-17%,x,x,x,x
O=C(C[C@H]1CC[C@H]2[C@@H](COC[C@@H](O)CN2Cc2cc(F)ccc2F)O1)NCc1ccc(Cl)cc1,x,x,x,x,0%
CCOC(=O)COc1ccc2c(C#N)c3ccccn3c2c1,5.6µM*,-5%,5%,-5%,67%
O=C(COC(=O)c1cccnc1Cl)c1ccc(OC(F)F)cc1,-1%,-25%,16µM*,-3%,1%
Cc1ccc(S(=O)(=O)ON2C(=O)c3ccccc3C2=O)c(C)c1,-9%,-27%,u,79µM*,-14%
CCn1c2ccccc2c2cc(NC(=O)COc3ccc(OC)cc3)ccc21,-2%,-23%,4%,-6%,-1%
CCCC(=O)Nc1c(C(=O)OCC)[nH]c2ccccc12,-3%,20µM*,0%,5%,0%
N/C(=N\OC(=O)c1ccco1)c1ccccc1,4%,-7%,22µM*,-22%,8%
CCOc1ccc(Nc2c(S(=O)(=O)c3ccc(Cl)cc3)cnc3ccc(OC)cc23)cc1,x,x,x,-14%,x
CC(=O)N1CCc2c(sc(NC(=O)CSc3ccccc3)c2-c2nc3ccccc3s2)C1,x,x,x,1%,x
O=C(Nc1ccccc1)Nc1ccc(C(=O)N2CCOCC2)cc1,0%,8%,13µM*,1%,3%
CC(=O)N1CCc2cc(Br)cc(S(=O)(=O)CCC(=O)Nc3ccc(C)cc3Cl)c21,x,x,x,5%,x
O=C(Nc1ccccc1)NC1(C(=O)NCc2cccs2)CCCCC1,2%,0.14µM*,-1%,2%,-3%
CC(=O)N1CCc2[nH]c3ccc(C)cc3c2C1,1%,-6%,-7%,u,4%
CC1(C(=O)NS(=O)(=O)c2ccc(Cl)cc2)CCN1C(=O)Cc1cccs1 (configuration not stated),x,x,x,x,-1%
CC(=O)Oc1ccc(C(=O)Nc2ccccc2C(=O)Nc2ccc(C(=O)O)cc2)cc1,3%,-30%,0%,-18%,-2%
O=C(O)c1ccccc1C(=O)OC1CCCC2CCCC21 (configuration not stated),x,x,x,x,8%
CCN1C(=O)[C@H]2[C@@H](c3ccc(C(F)(F)F)cc3)N[C@]3(CCCN(Cc4ccc(F)cc4)C3=O)[C@H]2C1=O,x,x,x,x,4%
CC1CCc2c(sc(NC(=O)C3c4ccccc4Oc4ccccc43)c2C(N)=O)C1 (configuration not stated),0%,-37%,1%,-2%,6%
COC(=O)c1sc(NC(=O)c2c(C)noc2C)nc1C,x,-11%,-10%,6%,1%
CCOC(=O)c1oc2ccccc2c1NC(=O)CCl,3%,-10%,-4%,-1%,3%
COc1cc(O)oc1C=Nc1ccc(C(=O)O)cc1,-6%,-2%,25µM*,u,6%
NC(=O)c1ccccc1N/C=C/C(=O)c1ccc(F)cc1,-7%,-24%,8.9µM*,0%,6%
N#Cc1nc(-c2ccc(F)cc2)oc1NCCN1CCOCC1,0%,0.63µM*,-1%,u,14%
COc1cccc(Nc2nc3ccccc3c(=O)[nH]2)c1,-7%,10µM*,1%,2%,-5%
Cc1nnc(N2CCCC(C(=O)Nc3cccc(C(F)(F)F)c3)C2)c2nn(-c3ccccc3)c(C)c12 (configuration not stated),x,x,x,6%,x

# From PubChem BioAssay
